Drawing on PubChem BioAssay (EPA / NIEHS), this text covers outcome and AC50 for 14 compounds.

Results filed as inconclusive are left out. Active and inactive are the calls of the source. The calls were made as follows, unless noted: active = hit-call score of the fitted dose curve at least 0.9, where 1 is the maximum; inconclusive = response in the unintended direction; inactive = score below 0.9.

By AC50 is commonly meant the concentration giving half of the maximal activity seen.

Assay [1] in a line: TOX21_p53_BLA_p2_viability: Viability Assessment in the Tox21 HCT-116 p53 Agonism Beta-lactamase Assay, Phase 2 (AID 2283591).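 Also: actives lower the ATP signal meaning cytotoxicity.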 An outline of the steps: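 HCT-116 p53-bla cells (4000/well) rested 5 h at 37C, then received compounds in DMSO (217-fold dilution) for 16 h at 37C, 5% CO2. After the CCF4 read, CellTiter-Glo was added; ATP luminescence was read after 30 min at room temperature.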

The target in assay [2] is Cellular tumor antigen p53 (Homo sapiens) (UniProt P04637). The experiment in a line: TOX21_p53_BLA_p2_ratio: Tox21 HCT-116 p53 Agonism Beta-lactamase Assay, Ratio, Phase 2 (AID 2283592). The method, boiled down: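 Readout: blue/green (460/530 nm) FRET emission ratio after 2 h CCF4-AM loading at room temperature, excitation 405 nm. HCT116 p53 bla cells, 16 h compound exposure at 37C, 5% CO2; agonist direction fitted against DMSO baseline.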

A short description of assay [3]: TOX21_p53_BLA_p3_viability: Viability Assessment in the Tox21 HCT-116 p53 Agonism Beta-lactamase Assay, Phase 3 (AID 2283593).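 Also: cells exposed to compound for 16 h before reading.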 An outline of the steps:
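HCT-116 cells (4000/well) rested 5 h at 37C, then got DMSO compounds by pin tool (217-fold dilution) for 16 h at 37C, 5% CO2. After the bla read, CellTiter-Glo was added and luminescence read at 30 min, room temperature.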

Assay [4] in a line: TOX21_p53_BLA_p4_viability: Viability Assessment in the Tox21 HCT-116 p53 Agonism Beta-lactamase Assay, Phase 4 (AID 2283597).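 Also: hits lower the luminescence signal meaning cytotoxicity.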 The method, boiled down: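 ATP content by CellTiter-Glo luminescence, 30 min RT, read after the beta-lactamase ratio step. Cells: HCT116, 4000/well, compound added after 5 h, exposure 16 h at 37C. Signal loss = reduced viability.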
For assay [5], the target named is Cellular tumor antigen p53 (Homo sapiens) (UniProt P04637). The experiment in a line: TOX21_p53_BLA_p5_ratio: Tox21 HCT-116 p53 Agonism Beta-lactamase Assay, Ratio, Phase 5 (AID 2283599). An outline of the steps:
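HCT-116 cells carrying a p53-inducible beta-lactamase reporter were seeded at 4000 cells/well and dosed after 5 h with compound in DMSO (217-fold dilution). After 16 h at 37C, CCF4-AM substrate was added for 2 h, and the 460/530 nm emission ratio was scored as gain-of-signal versus DMSO.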

Assay [6] in a line: TOX21_p53_BLA_p5_viability: Viability Assessment in the Tox21 HCT-116 p53 Agonism Beta-lactamase Assay, Phase 5 (AID 2283600). The method, boiled down:
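ATP luminescence (CellTiter-Glo, 30 min, RT) served as the viability read-out, with loss of signal indicating cytotoxicity. Compounds in DMSO were pinned at a 217-fold dilution onto 4000 cells/well and incubated 16 h, 37C.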

The target in assay [7] is Cellular tumor antigen p53 (Homo sapiens) (UniProt P04637). The experiment in a line: TOX21_p53_BLA_p4_ratio: Tox21 HCT-116 p53 Agonism Beta-lactamase Assay, Ratio, Phase 4 (AID 2283601). The method, boiled down:
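HCT116 cells carrying an inducible beta-lactamase reporter were plated at 4000 cells/well, rested 5 h, then exposed to compounds in DMSO (217-fold dilution) for 16 h at 37C. CCF4-AM substrate was loaded 2 h at room temperature; 460/530 nm emission ratio scored gain-of-signal versus DMSO.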

The target of assay [8] is PGR (gene 5241) (UniProt P06401). The experiment in a line: TOX21_PR_BLA_Followup_Antagonist_ratio: Tox21 HEK293 Progesterone Receptor (PR) Antagonism Beta-lactamase Follow-Up Assay, Ratio (AID 2283934).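 Also: PR-UAS-bla HEK293T cells stimulated with 1 nM R5020 agonist for 16 hr.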 An outline of the steps: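 Readout is the blue/green (ch2/ch1) substrate cleavage ratio after 2 hours at room temperature, following 16 hr co-treatment of PR-bla HEK293T cells with compound and 1nM promegestone. Multiplexed CellTiter-Glo viability flags cytotoxicity; DMSO baseline.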

Assay [9] is described as follows: TOX21_PR_BLA_Followup_Agonist_viability: Viability Assessment in the Tox21 HEK293 Progesterone Receptor (PR) Agonism Beta-lactamase Follow-Up Assay (AID 2283935).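 Also: signal loss means lower viability so actives are cytotoxic.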 An outline of the steps:
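Run multiplexed with the beta-lactamase FRET read, this endpoint measures ATP by CellTiter-Glo luminescence (30 min, room temperature). PR-UAS-bla HEK293T cells received compound 6 hr after plating and were then incubated 16 hr at 37C in 2% stripped serum.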

Assay [10] is described as follows: TOX21_PR_BLA_Followup_Antagonist_viability: Viability Assessment in the Tox21 HEK293 Progesterone Receptor (PR) Antagonism Beta-lactamase Follow-Up Assay (AID 2283936).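 Also: cells exposed to compound with R5020 agonist for 16 h; hits lower the luminescence signal meaning cytotoxicity.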 An outline of the steps:
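PR-UAS-bla HEK293T cells in medium with 2% charcoal-stripped FBS were treated with compounds plus R5020 for 16 hr at 37C. After the beta-lactamase read, CellTiter-Glo was added to the same wells and luminescence read after 30 min at room temperature.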

Assay [11] addresses PGR (gene 5241) (UniProt P06401). The experiment in a line: TOX21_PR_LUC_Followup_Antagonist: Tox21 HEK293 Progesterone Receptor (PR) Antagonism Luciferase Follow-Up Assay (AID 2283938).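 Also: curve fitted upward as signal gain over DMSO baseline despite antagonist label.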 The method, boiled down: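 Luminescence from ONE-Glo reagent, measured after 30 min at room temperature, served as readout. Cells (HEK293 carrying PR-A-luc) had been treated 16 h at 37C with DMSO-dissolved compounds. Activity was fitted against DMSO controls.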

A short description of assay [12]: CCTE_Harrill_HTTr_Viability_MCF7: CCTE's 6-hour Cell Viability Assessment for the High-Throughput Transcriptomics (HTTr) Platform, in MCF-7 cells cultured in DMEM + 10% fetal bovine serum, Harrill Lab (AID 2284010; active = hit-call score of the fitted dose curve at least 0.9, where 1 is the maximum; inactive = score below 0.9). An outline of the steps: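 Propidium iodide exclusion, imaged by high-content analysis, gauged viability after a six-hour exposure across eight concentrations. Cells were MCF-7 grown in DMEM with 10% fetal bovine serum; fits run in both directions against DMSO.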

Assay [13] can be described thus: CCTE_Harrill_HTTr_Apoptosis_MCF7: CCTE's 6-hour Apoptosis Assessment for the High-Throughput Transcriptomics (HTTr) Platform, in MCF-7 cells cultured in DMEM + 10% fetal bovine serum, Harrill Lab (AID 2284011; active = hit-call score of the fitted dose curve at least 0.9, where 1 is the maximum; inactive = score below 0.9). An outline of the steps:
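Read-out: CellEvent Caspase 3/7 Green signal by high content imaging, gain-of-signal indicating apoptosis. MCF-7 cells, DMEM + 10% FBS, eight-point dilution series, 6 h exposure. Curves fitted bidirectionally relative to DMSO negative control.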

Cellular tumor antigen p53 (Homo sapiens), sequence (P04637 whole entry, looked up): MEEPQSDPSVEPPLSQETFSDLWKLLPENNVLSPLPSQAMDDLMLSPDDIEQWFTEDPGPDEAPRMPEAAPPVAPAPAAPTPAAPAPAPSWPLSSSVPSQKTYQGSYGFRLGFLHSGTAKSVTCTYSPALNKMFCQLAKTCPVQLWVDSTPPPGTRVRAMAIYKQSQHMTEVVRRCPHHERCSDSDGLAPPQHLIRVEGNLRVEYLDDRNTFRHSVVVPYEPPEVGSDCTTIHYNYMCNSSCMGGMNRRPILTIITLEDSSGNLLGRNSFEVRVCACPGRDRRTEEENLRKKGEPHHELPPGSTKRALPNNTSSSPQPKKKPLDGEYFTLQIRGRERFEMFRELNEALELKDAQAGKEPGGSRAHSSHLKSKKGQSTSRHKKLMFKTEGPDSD
PGR (gene 5241), sequence (P06401 whole entry, looked up): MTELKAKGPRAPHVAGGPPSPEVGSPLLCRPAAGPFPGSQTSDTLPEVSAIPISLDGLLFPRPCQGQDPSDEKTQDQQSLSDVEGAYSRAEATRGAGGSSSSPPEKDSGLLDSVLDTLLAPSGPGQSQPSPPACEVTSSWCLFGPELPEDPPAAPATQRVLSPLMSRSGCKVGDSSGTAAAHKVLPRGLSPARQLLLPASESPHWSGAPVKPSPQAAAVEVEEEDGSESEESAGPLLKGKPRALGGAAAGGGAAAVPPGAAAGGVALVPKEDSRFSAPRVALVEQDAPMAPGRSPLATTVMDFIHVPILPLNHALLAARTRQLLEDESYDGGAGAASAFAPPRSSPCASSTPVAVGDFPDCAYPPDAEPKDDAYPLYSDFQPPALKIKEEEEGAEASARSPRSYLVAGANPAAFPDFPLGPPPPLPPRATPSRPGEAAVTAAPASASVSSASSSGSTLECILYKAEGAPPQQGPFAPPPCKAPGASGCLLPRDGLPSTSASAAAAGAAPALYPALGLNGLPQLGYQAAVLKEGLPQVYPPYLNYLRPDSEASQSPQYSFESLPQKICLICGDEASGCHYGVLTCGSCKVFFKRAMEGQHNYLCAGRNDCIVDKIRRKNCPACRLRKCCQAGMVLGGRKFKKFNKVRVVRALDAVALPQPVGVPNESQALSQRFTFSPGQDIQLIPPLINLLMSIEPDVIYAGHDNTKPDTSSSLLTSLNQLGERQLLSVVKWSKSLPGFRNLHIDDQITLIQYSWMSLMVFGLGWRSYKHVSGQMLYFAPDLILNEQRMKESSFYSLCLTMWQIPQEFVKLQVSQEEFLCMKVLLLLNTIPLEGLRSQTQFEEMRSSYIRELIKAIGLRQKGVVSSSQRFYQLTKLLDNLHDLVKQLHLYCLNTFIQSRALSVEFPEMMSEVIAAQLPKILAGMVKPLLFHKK

For the compound `CCCCCCCCCCCCCCCC[N+](C)(C)CCN(Cc1ccc(OC)cc1)c1ncccn1`, the compound was classed as inactive in assay [1], in assay [2], in [3], in [5], in assay [6] and in assay [7]. Besides, the AC50 in [4] is 17.3 µM (active).

As for `C=CCONC(CCC)=C1C(=O)CC(C)(C)C(C(=O)OC)=C1O`, the compound was classed as inactive in assay [1], in assay [2], in assay [3], in assay [4], in assay [5] and in [7].

Turning to `O=C1Nc2ccc(Cl)cc2[C@@](C#CC2CC2)(C(F)(F)F)O1`, the AC50 in [1] is 37.1 µM (active); in assay [4] it was 36.3 µM (active); in assay [5], 36.7 µM (active); in [6], 38.3 µM (active); in assay [7], 43.5 µM (active); with PGR (gene 5241) [8], 17 µM (active). The outcome (in assay [2]; in [3]; in assay [9]; in assay [10]; in the assay with PGR (gene 5241) [11]; in [12]) was inactive. The outcome in assay [13] was inactive.

Take `O=C1c2ccccc2C(=O)N1CCl`: the outcome in assay [1], in assay [2], in assay [3], in [4], in assay [5] and in assay [6] was inactive. Also, the result in [7] was inactive.

`Nc1nc(-c2ccccc2)c(Br)c(=O)[nH]1`: the compound was called inactive in assay [1], in assay [2], in [3], in [4], in assay [5] and in assay [6]. For the same compound, in assay [7], the outcome was inactive.

In the case of `O=C1C(c2[nH]c3ccccc3c2O)=Nc2ccccc21`, the result in [1], in assay [2], in assay [3], in assay [4], in assay [5] and in assay [6] was inactive. Also, in [7], the outcome was inactive.

Regarding `CCN(CC)CCNC(=O)c1ccc(NS(C)(=O)=O)cc1`, the compound was classed as inactive in assay [1], in [2], in [3], in assay [4] and in assay [6].

`OC[C@H](Cc1cccc(O)c1)[C@H](CO)Cc1cccc(O)c1`: the outcome in assay [1], in assay [2], in assay [3], in assay [4] and in assay [6] was inactive.

For the compound `CC(C)=CCC/C(C)=C/CC/C(C)=C/CC/C=C(\C)CC/C=C(\C)CCC=C(C)C`, the result in assay [1], in assay [2], in assay [3], in assay [4], in [6] and in [7] was inactive.

Turning to `CCCCCCCCCCCCCCCBr`, the outcome in assay [1], in [2], in [3], in assay [4] and in assay [6] was inactive.

As to `OC(CN1CCC(Cc2ccc(F)cc2)CC1)c1ccc(Cl)cc1` (stereo unspecified), the compound was called inactive in assay [1], in assay [2], in assay [3], in assay [4], in [6] and in [7].

In the case of `CN(C(=O)CO)c1c(I)c(C(=O)NCC(O)CO)c(I)c(C(=O)NCC(O)CO)c1I` (stereo unspecified), the compound was called inactive in assay [1], in assay [2], in assay [3], in assay [4], in assay [6] and in assay [7].

For the compound `O=C(Nc1ccccc1)Nc1ccccc1`, the compound was called inactive in assay [1], in assay [2], in assay [3], in [4] and in [6].

As for `Cc1nccn1CC1CCc2c(c3ccccc3n2C)C1=O` (stereo unspecified), the result in assay [1], in assay [2], in [3], in assay [4], in assay [6] and in assay [7] was inactive.
